Source: PubChem BioAssay (Tox21)
Records with an inconclusive call do not appear. Calls of active or inactive are those of the source. Unless noted, calls come from the whole dose curve.

Key:
[1] = biological target: Thyrotropin receptor (Homo sapiens) (UniProt P16473); assay: qHTS assay to identify small molecule agonists of the thyroid stimulating hormone receptor (TSHR) signaling pathway (AID 1224843); note: nearly all actives have a fitted effect of over 45% in size; note: potency is the fitted concentration of half-maximal effect
Thyrotropin receptor (Homo sapiens), sequence (P16473 whole entry, looked up): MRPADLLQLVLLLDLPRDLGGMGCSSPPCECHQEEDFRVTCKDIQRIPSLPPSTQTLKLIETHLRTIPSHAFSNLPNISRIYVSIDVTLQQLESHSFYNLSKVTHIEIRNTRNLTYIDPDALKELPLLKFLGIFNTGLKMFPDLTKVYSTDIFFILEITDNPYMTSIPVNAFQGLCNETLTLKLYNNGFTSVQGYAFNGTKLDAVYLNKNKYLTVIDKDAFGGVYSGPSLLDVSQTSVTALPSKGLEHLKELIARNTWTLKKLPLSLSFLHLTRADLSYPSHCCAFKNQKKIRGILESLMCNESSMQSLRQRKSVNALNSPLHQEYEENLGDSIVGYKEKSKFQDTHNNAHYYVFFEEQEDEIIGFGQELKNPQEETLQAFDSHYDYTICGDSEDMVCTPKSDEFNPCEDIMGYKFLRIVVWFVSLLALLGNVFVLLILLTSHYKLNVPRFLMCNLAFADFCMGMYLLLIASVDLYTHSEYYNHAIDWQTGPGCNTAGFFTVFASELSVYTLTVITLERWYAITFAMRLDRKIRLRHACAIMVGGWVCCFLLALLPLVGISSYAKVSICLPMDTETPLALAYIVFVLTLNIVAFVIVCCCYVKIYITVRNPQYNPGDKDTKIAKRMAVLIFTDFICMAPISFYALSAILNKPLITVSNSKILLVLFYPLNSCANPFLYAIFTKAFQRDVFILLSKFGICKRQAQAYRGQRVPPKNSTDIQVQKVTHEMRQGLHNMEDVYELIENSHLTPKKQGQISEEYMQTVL
Summary of the method: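 Agonist activity read as cAMP rise via d2/cryptate HTRF competition, 1 h room-temperature detection, in HEK293 cells expressing TSHR. Fifteen-point titrations, each run in triplicate, with a 30 min room-temperature incubation beforehand.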

[2] = qHTS assay to identify small molecule agonists of the hypoxia (HIF-1) signaling pathway - cell viability counter screen (AID 1224844); note: nearly all actives have a fitted effect of over 50% in size
Summary of the method: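 Cytotoxicity measured by CellTiter-Glo ATP luminescence in the wells also read for beta-lactamase signal. Cells were HRE-bla ME-180 (2,000/well, 0.5% dialyzed FBS), exposed to compounds for 17 h at 37C.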

[3] = qHTS assay to identify small molecule agonists of H2AX - cell viability counter screen (AID 1224847); note: top concentration of the series differs between compounds; nearly all actives have a fitted effect of over 30% in size
Summary of the method: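 Quantitative HTS viability measurement: CHO-K1 wild-type cells in serum (10% FBS) medium, short 3 hr drug exposure at 37C with 0.76% DMSO, CellTiter-Glo luminescent detection.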

[4] = qHTS RealTime-Glo MT Cell Viability Assay in HepG2 cells - 24 hour (AID 1224867; active = well fitted curve in the direction sought with a large enough effect in the repeat runs; an effect the other way counts as inactive or inconclusive; note: nearly all actives have a fitted effect of over 50% in size)
Summary of the method: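 Luminescence read-out: viable HepG2 cells reduce a prosubstrate to a NanoLuc substrate, giving a signal proportional to live cell number. Reads taken at 0, 8, 16, 24, 32 and 40 h of compound exposure at 37 C.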

[5] = qHTS RealTime-Glo MT Cell Viability Assay in HEK293 cells - 32 hour (AID 1224868; active = well fitted curve in the direction sought with a large enough effect in the repeat runs; an effect the other way counts as inactive or inconclusive; note: top concentration of the series differs between compounds; nearly all actives have a fitted effect of over 50% in size)
Summary of the method: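 Nonlytic real-time viability readout: viable cells convert prosubstrate to NanoLuc substrate, giving luminescence proportional to live cell number. HEK293, 600 cells/well, compound added after 5 h, continuous culture at 37 C.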

[6] = A CellTox Green Cytotoxicity Assay to monitor cytotoxicity in HEK293 cells - 0 hour (AID 1224869; active = well fitted curve in the direction sought with a large enough effect in the repeat runs; an effect the other way counts as inactive or inconclusive; note: nearly all actives have a fitted effect of over 50% in size)
Summary of the method: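 Fluorescence from a DNA-binding dye excluded by viable cells was measured repeatedly in the same HEK293 wells (600 cells/well) during continuous compound exposure at 37 C. Each assay gives one read point: 0, 8, 16, 24, 32 or 40 h.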

[7] = qHTS assay to identify small molecule agonists of H2AX (AID 1224845; active = well fitted activation curve with a large enough effect in the signal ratio in the repeat runs, not every such curve was filed as active; the % refers to the signal ratio)
Summary of the method: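 Phospho-H2AX Ser139 measured by HTRF (ex 320 nm; em 665 and 620 nm) after 24 hr antibody incubation. Compounds, 15 concentrations, 0.76% DMSO, were applied to CHO-K1 cells for 3hr at 37C before lysis.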

[8] = qHTS assay to identify small molecule antagonists of the estrogen related receptor (ERR) signaling pathway from Tox21 library (AID 1224848; active = well fitted curve in the direction sought with a large enough effect in the repeat runs; an effect the other way counts as inactive or inconclusive; note: nearly all actives have a fitted effect of over 50% in size)
Summary of the method: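 Luciferase luminescence (ONE-Glo, 30 min room temperature) was the read-out. Cells of the NTP-supplied ERR line, 2,000 per well, were given 6 h at 37 C before compound addition in DMSO and 18 h exposure at 37 C.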

[9] = qHTS assay to identify small molecule agonists of the estrogen related receptor (ERR) signaling pathway from Tox21 library (AID 1224849); conditions: ERR reporter cell line, ONE-Glo luciferase, 18 h; at 92.4 µM (top of the series) unless noted; note: nearly all actives have a fitted effect of over 15% in size
Summary of the method: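 Luminescent agonist read-out (One-Glo, 30-minute room-temperature incubation) following 18-hour compound treatment at 37 C of the ERR cell line, which had been plated 6 hours before dosing.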

[10] = qHTS assay to identify small molecule agonists of the hypoxia (HIF-1) signaling pathway (AID 1224846; active = well fitted activation curve with a large enough effect in the signal ratio in the repeat runs, not every such curve was filed as active; the % refers to the signal ratio)
Summary of the method: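 Compounds added to ME-180 cells carrying hypoxia-response-element beta-lactamase reporter (0.5% dialyzed FBS, 5 h preplating), 17 h at 37C; agonist activity detected by CCF4-AM B/G FRET read-out.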
% is set by controls: 0 for no effect and ±100 for the full control effect.

NNc1nnc(NN)c2ccccc12
inactive: Potency [1] | outcome [2] | Potency [3] | outcome [4] | Potency [5] | outcome [6]

CCCCNc1ccc(C(=O)OCCN(C)C)cc1
inactive: Potency [1] | outcome [7] | Potency [3] | outcome [4] | Potency [5] | outcome [6]

Cc1ccsc1/C=C/C1=NCCCN1C
inactive: Potency [1] | outcome [2] | Potency [3] | Potency [8] | activity change, positive = activation [9] -1.39% [at 42.5 µM] | outcome [4] | Potency [5] | outcome [6]

O=Cc1ccc(Cl)c(Cl)c1
inactive: Potency [1] | outcome [2] | outcome [10] | Potency [3] | outcome [4] | outcome [6]

Cc1[nH]cnc1-c1ccc(Cl)cc1
inactive: Potency [1] | outcome [2] | Potency [3] | outcome [4] | Potency [5] | outcome [6]

ClCCCl
inactive: outcome [2] | outcome [7] | outcome [10] | Potency [3] | Potency [8] | activity change, positive = activation [9] 12.2% | outcome [4] | Potency [5] | outcome [6]

O=C1c2ccccc2C(=O)c2cc(S(=O)(=O)O)ccc21
inactive: Potency [1] | outcome [2] | outcome [10] | Potency [3] | outcome [4] | outcome [6]

CCN(CC)CC(=O)Nc1c(C)cccc1C
inactive: Potency [1] | outcome [2] | Potency [3] | Potency [8] | outcome [4] | outcome [6]

CCN(C)C(=O)Oc1cccc([C@H](C)N(C)C)c1
inactive: Potency [1] | outcome [2] | outcome [10] | Potency [3] | outcome [4] | Potency [5] | outcome [6]

COC(=O)[C@@H]1[C@H]2C[C@H]3c4[nH]c5ccccc5c4CCN3C[C@@H]2CC[C@@H]1O
inactive: Potency [1] | outcome [2] | Potency [3] | Potency [8] | outcome [4] | Potency [5] | outcome [6]
active: activity change, positive = activation [9] 33.5% [at 42.5 µM]

Oc1cn2c(n1)Nc1ccc(Cl)c(Cl)c1C2
inactive: activity change, negative = cytotoxicity [2] -1.47% [at 15.8 µM] | activity change, negative = cytotoxicity [3] 0.633% [at 31.6 µM] | activity change, negative = cytotoxicity [4] -0.765% [at 15.8 µM] | activity change, negative = cytotoxic [5] 9.1% [at 15.8 µM] | cytotoxicity [6] 0.503% [at 15.8 µM]
active: Potency [1] 730 nM

Cc1ccc(C=O)cc1C
inactive: Potency [1] | outcome [2] | outcome [10] | Potency [3] | outcome [4] | Potency [5] | outcome [6]

O=C(OCC1(COC(=O)c2cccnc2)CCCC(COC(=O)c2cccnc2)(COC(=O)c2cccnc2)C1O)c1cccnc1
inactive: Potency [1] | outcome [2] | outcome [10] | Potency [3] | outcome [4] | Potency [5] | outcome [6]

CCCN1C[C@H](CSC)C[C@@H]2c3cccc4[nH]cc(c34)C[C@H]21
inactive: Potency [1] | outcome [2] | Potency [3] | outcome [4] | Potency [5] | outcome [6]
